Source: PubChem BioAssay AID1159580 (chemical genetic matrix, 2015)
Out of some 5,500 compounds screened, about 2,000 (36%) were called active. Another 18% or so got no clear call; they are omitted. This is one part of the list. Values without a mark were called inactive. No stated cut-off is given here; in the data, active means normalized growth mostly below about 0.91 (no sharp cut-off); inconclusive means no clear call, values can overlap the other calls; inactive means mostly above about 0.92.

Test: chemical genetic growth profiling, strain panel (AID 1159580);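 further: tested at 20 µM; growth read once vehicle control cultures reached saturation at 30 °C; 1 = growth at the plate median or of vehicle wells; lower values mean less growth of the strain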
Conditions: S. cerevisiae deletion strains, growth OD

Which normalized growth (locus YAL021C, strain ccr4, active compounds read low) does the source give for CC12CCC(OC(=O)c3ccccc3)CC1CCc1ccccc12 (configuration not stated) here?
The normalized growth was 0.986.

And the normalized growth (locus YAL026C, strain drs2, active compounds read low)?
Its normalized growth is 0.99.

What about the normalized growth (locus YAL030W, strain snc1, active compounds read low) of the same compound?
Its normalized growth is 0.999.

What about the normalized growth (locus YBL061C, strain skt5, active compounds read low) of the same compound?
The normalized growth was 0.995.

And the normalized growth (locus YBR009C, strain hhf1, active compounds read low)?
The normalized growth was 1.

What about the normalized growth (locus YBR023C, strain chs3, active compounds read low) of the same compound?
The normalized growth was 0.995.

And the normalized growth (locus YBR171W, strain sec66, active compounds read low)?
Its normalized growth is 0.968.

And the normalized growth (locus YBR231C, strain swc5, active compounds read low)?
Its normalized growth is 0.939.

What about the normalized growth (locus YBR279W, strain paf1, active compounds read low) of the same compound?
Its normalized growth is 1.01.

What about the normalized growth (locus YCL011C, strain gbp2, active compounds read low) of the same compound?
Its normalized growth is 1.

What about the normalized growth (locus YCL016C, strain dcc1, active compounds read low) of the same compound?
The normalized growth was 0.991.

And the normalized growth (locus YCL061C, strain MRC1, active compounds read low)?
The normalized growth was 0.998.

What about the normalized growth (locus YCL069W, strain vba3, active compounds read low) of the same compound?
Its normalized growth is 0.996.

And the normalized growth (locus YCR088W, strain abp1, active compounds read low)?
The normalized growth was 0.984.

And the normalized growth (locus YDL005C, strain med2, active compounds read low)?
The normalized growth was 0.987.

And the normalized growth (locus YDL040C, strain nat1, active compounds read low)?
The normalized growth was 0.979.

And the normalized growth (locus YDR001C, strain nth1, active compounds read low)?
Its normalized growth is 0.985.

And the normalized growth (locus YDR069C, strain doa4, active compounds read low)?
Its normalized growth is 0.98.

And the normalized growth (locus YDR137W, strain rgp1, active compounds read low)?
The normalized growth was 0.964.

And the normalized growth (locus YDR159W, strain sac3, active compounds read low)?
Its normalized growth is 0.99.

What about the normalized growth (locus YDR195W, strain ref2) of the same compound?
The normalized growth was 0.964.

What about the normalized growth (locus YDR297W, strain sur2, active compounds read low) of the same compound?
Its normalized growth is 0.995.

And the normalized growth (locus YDR334W, strain swr1, active compounds read low)?
Its normalized growth is 0.959.

What about the normalized growth (locus YDR335W, strain msn5, active compounds read low) of the same compound?
Its normalized growth is 0.997.

What about the normalized growth (locus YDR392W, strain spt3, active compounds read low) of the same compound?
Its normalized growth is 0.866.

And the normalized growth (locus YEL003W, strain gim4, active compounds read low)?
The normalized growth was 0.985.

And the normalized growth (locus YEL037C, strain rad23, active compounds read low)?
The normalized growth was 0.991.

And the normalized growth (locus YEL061C, strain CIN8 (second series), active compounds read low)?
Its normalized growth is 0.841 (active).

And the normalized growth (locus YER015W, strain faa2, active compounds read low)?
Its normalized growth is 0.998.

What about the normalized growth (locus YER016W, strain bim1, active compounds read low) of the same compound?
The normalized growth was 0.907 (active).

And the normalized growth (locus YER111C, strain swi4, active compounds read low)?
Its normalized growth is 0.988.

What about the normalized growth (locus YER155C, strain BEM2 (second series), active compounds read low) of the same compound?
The normalized growth was 0.967.

And the normalized growth (locus YFR010W, strain ubp6, active compounds read low)?
The normalized growth was 0.992.

And the normalized growth (locus YGL167C, strain pmr1, active compounds read low)?
The normalized growth was 0.981.

What about the normalized growth (locus YGL173C, strain kem1, active compounds read low) of the same compound?
Its normalized growth is 0.987.

And the normalized growth (locus YGL227W, strain vid30, active compounds read low)?
The normalized growth was 0.986.

What about the normalized growth (locus YGL240W, strain doc1, active compounds read low) of the same compound?
The normalized growth was 0.952.

What about the normalized growth (locus YGL253W, strain hxk2, active compounds read low) of the same compound?
Its normalized growth is 1.01.

What about the normalized growth (locus YHR013C, strain ard1, active compounds read low) of the same compound?
The normalized growth was 0.855.

What about the normalized growth (locus YHR027C, strain rpn1, active compounds read low) of the same compound?
Its normalized growth is 0.999.

What about the normalized growth (locus YHR142W, strain chs7, active compounds read low) of the same compound?
The normalized growth was 1.01.

And the normalized growth (locus YJL092W, strain hpr5, active compounds read low)?
Its normalized growth is 0.989.

What about the normalized growth (locus YJL095W, strain BCK1 (second series), active compounds read low) of the same compound?
Its normalized growth is 1.

What about the normalized growth (locus YJL115W, strain asf1, active compounds read low) of the same compound?
The normalized growth was 0.989.

What about the normalized growth (locus YJL129C, strain trk1, active compounds read low) of the same compound?
The normalized growth was 0.999.

What about the normalized growth (locus YJL154C, strain vps35, active compounds read low) of the same compound?
The normalized growth was 0.992.

And the normalized growth (locus YJL164C, strain tpk1, active compounds read low)?
Its normalized growth is 0.989.

What about the normalized growth (locus YJL166W, strain qcr8, active compounds read low) of the same compound?
The normalized growth was 1.

What about the normalized growth (locus YJL187C, strain SWE1, active compounds read low) of the same compound?
The normalized growth was 1.

What about the normalized growth (locus YKL160W, strain elf1, active compounds read low) of the same compound?
The normalized growth was 1.

What about the normalized growth (locus YKR026C, strain gcn3, active compounds read low) of the same compound?
The normalized growth was 0.965.

What about the normalized growth (locus YKR091W, strain srl3, active compounds read low) of the same compound?
Its normalized growth is 0.984.

What about the normalized growth (locus YLL001W, strain dnm1, active compounds read low) of the same compound?
The normalized growth was 1.01.

And the normalized growth (locus YLL026W, active compounds read low)?
The normalized growth was 0.993.

What about the normalized growth (locus YLL041C, strain sdh2, active compounds read low) of the same compound?
The normalized growth was 0.994.

What about the normalized growth (locus YLR027C, strain aat2, active compounds read low) of the same compound?
Its normalized growth is 1.01.

What about the normalized growth (locus YLR221C, strain rsa3, active compounds read low) of the same compound?
Its normalized growth is 1.

What about the normalized growth (locus YLR258W, strain gsy2, active compounds read low) of the same compound?
Its normalized growth is 1.

What about the normalized growth (locus YLR262C, strain YPT6 (second series), active compounds read low) of the same compound?
The normalized growth was 1.04.

And the normalized growth (locus YLR320W, strain mms22, active compounds read low)?
The normalized growth was 1.

And the normalized growth (locus YLR342W, strain FKS1, active compounds read low)?
The normalized growth was 0.987.

What about the normalized growth (locus YLR357W, strain rsc2, active compounds read low) of the same compound?
Its normalized growth is 0.986.

What about the normalized growth (locus YLR370C, strain arc18, active compounds read low) of the same compound?
The normalized growth was 0.995.

And the normalized growth (locus YLR384C, strain iki3, active compounds read low)?
Its normalized growth is 1.

And the normalized growth (locus YML120C, strain ndi1, active compounds read low)?
Its normalized growth is 1.

What about the normalized growth (locus YMR058W, strain fet3, active compounds read low) of the same compound?
Its normalized growth is 1.

What about the normalized growth (locus YMR125W, strain sto1, active compounds read low) of the same compound?
Its normalized growth is 0.975.

What about the normalized growth (locus YMR129W, active compounds read low) of the same compound?
Its normalized growth is 0.986.

What about the normalized growth (locus YMR205C, strain PFK2, active compounds read low) of the same compound?
The normalized growth was 1.01.

And the normalized growth (locus YMR231W, strain pep5, active compounds read low)?
The normalized growth was 0.99.

And the normalized growth (locus YNL071W, strain lat1, active compounds read low)?
The normalized growth was 0.992.

And the normalized growth (locus YNL209W, strain ssb2, active compounds read low)?
Its normalized growth is 0.997.

And the normalized growth (locus YNL248C, strain rpa49, active compounds read low)?
Its normalized growth is 1.01.

And the normalized growth (locus YNL322C, strain KRE1 (second series), active compounds read low)?
Its normalized growth is 0.982.

And the normalized growth (locus YNR049C, strain mso1, active compounds read low)?
The normalized growth was 0.994.

What about the normalized growth (locus YOR001W, strain rrp6, active compounds read low) of the same compound?
Its normalized growth is 0.999.

What about the normalized growth (locus YOR070C, strain gyp1, active compounds read low) of the same compound?
Its normalized growth is 1.01.

And the normalized growth (locus YOR080W, strain dia2, active compounds read low)?
Its normalized growth is 0.965.

And the normalized growth (locus YOR083W, strain WHI5, active compounds read low)?
The normalized growth was 0.995.

What about the normalized growth (locus YOR106W, strain vam3, active compounds read low) of the same compound?
Its normalized growth is 1.01.

What about the normalized growth (locus YOR265W, strain rbl2, active compounds read low) of the same compound?
The normalized growth was 0.998.

And the normalized growth (locus YOR270C, strain vph1, active compounds read low)?
Its normalized growth is 1.06.

And the normalized growth (locus YOR290C, strain snf2, active compounds read low)?
The normalized growth was 0.955.

What about the normalized growth (locus YPL051W, strain arl3, active compounds read low) of the same compound?
The normalized growth was 1.

And the normalized growth (locus YPL078C, strain atp4, active compounds read low)?
Its normalized growth is 1.01.

And the normalized growth (locus YPL106C, strain sse1, active compounds read low)?
Its normalized growth is 0.992.

And the normalized growth (locus YPL240C, strain hsp82, active compounds read low)?
Its normalized growth is 0.988.
